Shown are actives, neighbours in structure and some others; about 2.6% of the full set was active somewhere.
TPT1 inh = C. albicans TPT1 enzyme inhibition | 300,000 compounds, 0.81% hits | recombinant caTPT1, FP RNA substrate dephosphorylation | inhibition, % at 5 µM;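 active = inhibition above the mean of all tested compounds plus 3 SD, set per screening campaign, cut at about 24% in these data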
IDE inh = inhibits human insulin-degrading enzyme in HEK cells; P14735; FAbetaB cleavage, fluorescence polarization; inhibition, % at 5.59 µM; 320,000 compounds, 0.41% hits; AID 434962;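 active = percent inhibition above the average of all tested compounds plus 3 SD, set per screening campaign, cut at about 16% in these data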;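 note: IDE supplied by intact live HEK cells; FP after avidin binding of uncleaved biotin substrate so inhibition keeps polarization high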
CRFR2-BP antag = antagonists of CRF-binding protein/CRF-R2 receptor complex; 350,000 compounds, 0.59% hits; HEK293 CRF-R2/CRF-BP, CRF-induced calcium fluorescence; inhibition, % at 11.8 µM;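 active = inhibition of the ligand-induced calcium signal above about 50% at the single tested concentration, limit read from the data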
CRFBP-R2 agonist = agonists of human CRF-binding protein/CRF-R2 receptor complex | AID 588473 | HEK293 CRF-R2/CRF-BP, calcium dye fluorescence (FLIPR); percent of saturating CRF peptide response | activation, % at 13.2 µM | 350,000 compounds, 0.46% hits;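 active = activation of at least 50%, plus an integration ratio under a set limit after plate pattern correction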
Myeloid diff 2 = myeloid differentiation induction; calls only at 10 µM; 360,000 compounds, 1% hits; ER-HoxA9 myeloid progenitors, lysozyme-GFP differentiation, flow cytometry; AID 624256;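 active = normalized GFP-positive differentiation at or above the plate's own cutoff, the solvent-only control mean plus 3 SD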;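 note: cells exposed to compound for four days before flow analysis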
IDE act = boosts human insulin-degrading enzyme activity in HEK cells; 340,000 compounds, 0.073% hits; P14735; FAbeta-B cleavage, fluorescence polarization; 0% vehicle, 100% cell-free pure enzyme wells; AID 493087; activation, % at 5.96 µM;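 active = activation above the mean of all tested compounds plus 3 SD, set per screening campaign, cut at about 17% in these data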
Myeloid diff CP1 = myeloid differentiation induction; shares compounds with Myeloid diff 2; ER-HoxA9 myeloid progenitors, GFP/Mac1 double-positive flow; calls only; 2,300 compounds, 2% hits;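 active = share of green or green-and-red cells above 9 and 9% in run 1 or 4 and 3% in run 2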
GFP autofluor = counter-screen for myeloid differentiation promoters: compound fluorescence; 2,300 compounds, 7.4% hits; ER-HoxA9 myeloid progenitors, no estrogen, GFP autofluorescence flow cytometry; vehicle wells 0%, positive control 100%; AID 651707; fluorescence response, % (concentration not given with the values); shares compounds with Myeloid diff 2;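 active = over 5% cells positive for green fluorescent reporter, or over 2% positive for both it and APC stain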
Of the large screens only hits and unclear results are named; the others gave an inactive call (follow-up assays come after a bar, where shown).

CCc1ccc2c(c1)cc(CN(C(=S)Nc1ccccc1C)C1CC1)c1nnnn12	none | Myeloid diff CP1 inactive | GFP autofluor inactive
CC(OC(=O)CC(NC(=O)c1ccccc1Cl)c1ccccc1)C(=O)Nc1cccc(Cl)c1Cl (stereo not given)	none
Cc1ccc(-n2nnnc2CNC(=O)c2ccc([N+](=O)[O-])o2)cc1C	Myeloid diff 2 active | Myeloid diff CP1 inactive | GFP autofluor inactive
Cc1ccc(C(=O)/C=C/c2ccc(-c3ccccc3[N+](=O)[O-])o2)cc1	none (no result: Myeloid diff 2) | Myeloid diff CP1 inactive | GFP autofluor inactive
COc1ccccc1NC(=O)CNc1ccc(F)c(Cl)c1	none
Cc1csc(-c2cc(C(=O)NCc3cc(C(F)(F)F)cc(C(F)(F)F)c3)n[nH]2)c1	Myeloid diff 2 active (no result: TPT1 inh, IDE inh, CRFR2-BP antag, CRFBP-R2 agonist, IDE act) | Myeloid diff CP1 inactive | GFP autofluor inactive
O=C(N/N=C/c1ccc([N+](=O)[O-])o1)c1ccc2c(c1)OCO2	none (no result: TPT1 inh, IDE inh) | Myeloid diff CP1 inactive | GFP autofluor inactive
COc1ccccc1C1(CCNC(C)c2cccs2)CCOC(C(C)C)C1 (stereo not given)	none (no result: IDE act)
CC(=O)CC(=O)NC(=NC1CCCCC1)Nc1nc(C)cc(C)n1	Myeloid diff 2 active | Myeloid diff CP1 inactive | GFP autofluor inactive
COc1ccc(NS(=O)(=O)c2cccc(C(=O)NNC(=O)CNC(=O)c3ccco3)c2)cc1	none
COc1ccc(-c2coc3c(C(=O)Nc4cccc(C(C)=O)c4)cccc23)c(C)c1	none (no result: TPT1 inh, IDE inh, CRFR2-BP antag, CRFBP-R2 agonist, IDE act)
COc1ccc(Br)cc1CN(C)C(=O)C1=CC=CN2CCS(=O)(=O)N=C12	none (no result: TPT1 inh) | Myeloid diff CP1 inactive | GFP autofluor inactive
CCOC(=O)c1c(NC(=O)C(=O)N/N=C/c2ccc(OCC)cc2)sc2c1CCCCC2	none
COc1ccc(OC)c(NC(=O)CSc2nnc(C3CCCCC3)n2-c2ccccc2)c1	none
CN(C)c1ccc(-c2cc(NC=O)c3ncc(-c4ccc(F)c(Cl)c4)n3c2)cc1	Myeloid diff 2 active (no result: TPT1 inh, IDE inh, CRFR2-BP antag, CRFBP-R2 agonist, IDE act) | Myeloid diff CP1 inactive | GFP autofluor inactive
COc1nc(C)ccc1-c1noc(-c2ccccn2)n1	none | Myeloid diff CP1 inactive | GFP autofluor inactive
CC1CCN(c2ccc3c(c2)S(=O)(=O)c2cccc(C(=O)NC4CCCCC4)c2C3=O)CC1	Myeloid diff 2 active (no result: TPT1 inh) | Myeloid diff CP1 inactive | GFP autofluor inactive
CC1(C)CC(=O)C2=C(C1)OC(=O)CC2c1cccs1 (stereo not given)	none
CC(=O)c1ccc(N2Cc3ccccc3/C2=N\C(=O)Nc2ccc(Cl)cc2)cc1	none | Myeloid diff CP1 inactive | GFP autofluor inactive
CCOC(=O)c1cn2nc(Oc3ccc(NC(C)=O)cc3)ccc2n1	none
Cc1ccc(-n2nnnc2Sc2nc([N+](=O)[O-])nn2C)cc1	Myeloid diff 2 active | Myeloid diff CP1 inactive | GFP autofluor inactive
CC(=O)Nc1nc(-c2cc([N+](=O)[O-])cs2)cs1	none
O=C(NCCCn1cccn1)C1CCC(=O)N(CCc2ccccc2)C1 (stereo not given)	none
Cc1ccc2nsnc2c1NC(=O)c1ccc([N+](=O)[O-])o1	Myeloid diff 2 active | Myeloid diff CP1 inactive | GFP autofluor inactive
Cc1cc(Nc2ccccc2)c2c([N+](=O)[O-])ccc(C)c2n1	none | Myeloid diff CP1 inactive | GFP autofluor inactive
COC(=O)[C@H](CCSC)NC(=O)N1CCN(c2cccc(C(F)(F)F)c2)CC1	none | Myeloid diff CP1 inactive | GFP autofluor inactive
CCOc1ccccc1NC(=O)C(OC(=O)c1ccc(NC(=O)CC#N)cc1)c1ccccc1 (stereo not given)	Myeloid diff 2 active | Myeloid diff CP1 inactive | GFP autofluor 5.3
CN(C)S(=O)(=O)Oc1ccsc1C(=O)Nc1cccc(Cl)c1Cl	none | Myeloid diff CP1 inactive | GFP autofluor inactive
CCCNC(=O)/C=C/C(=O)O	none
CCCC(c1nnnn1C(C)(C)C)N1CCN(C(=O)c2ccco2)CC1 (stereo not given)	Myeloid diff 2 active | Myeloid diff CP1 inactive | GFP autofluor inactive
COc1cc(CNCCc2c[nH]c3ccccc23)ccc1OCc1ccc(F)cc1	none | Myeloid diff CP1 inactive | GFP autofluor inactive
CCOC(=O)C1CCN(C(=O)COc2ccc(Cl)cc2Cl)CC1	none | Myeloid diff CP1 inactive | GFP autofluor inactive

High-throughput results deposited in PubChem by several laboratories.
